Compounds without any hit were thinned out: in the full panel of roughly 83,000, 20% have a hit.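 Testing used 96-well plates and a 48-hour single-concentration exposure. Example: -40 means 40% of the starting cells died.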 Active and inactive are the calls of the source. How the source made its calls: active means growth percent below 10; inactive means the rest.
Legend:
Assay in all cases: NCI-60 one-dose screen, 48 h (100 = growth as untreated, 0 = no growth, -100 = all killed)
SK-MEL-2 melanoma = settings: 10 µM unless noted
SN12C renal = settings: 10 µM unless noted
UO-31 renal = settings: 10 µM unless noted
TK-10 renal = settings: 10 µM unless noted
ACHN renal = settings: 10 µM unless noted
CAKI-1 renal = settings: 10 µM unless noted
A498 renal = settings: 10 µM unless noted
CCRF-CEM leukemia = settings: 10 µM unless noted
MOLT-4 leukemia = settings: 10 µM unless noted
SR leukemia = settings: 10 µM unless noted
OVCAR-8 ovarian = settings: 10 µM unless noted
OVCAR-5 ovarian = settings: 10 µM unless noted
OVCAR-4 ovarian = settings: 10 µM unless noted
IGROV1 ovarian = settings: 10 µM unless noted
OVCAR-3 ovarian = settings: 10 µM unless noted
HS 578T breast = settings: 10 µM unless noted
NCI/ADR-RES ovarian = settings: 10 µM unless noted
RPMI-8226 leukemia = settings: 10 µM
SK-OV-3 ovarian = settings: 10 µM

Measured: growth

CCCCC/C=C\C/C=C/CCCCCCCCNC(=O)Nc1ccc([N+](=O)[O-])cc1
inactive: SK-MEL-2 melanoma 119% | SN12C renal 83.2% | UO-31 renal 60.5% | TK-10 renal 82.5% | ACHN renal 65.8% | CAKI-1 renal 56.2% | A498 renal 83.7% | CCRF-CEM leukemia 31.4% | MOLT-4 leukemia 43.2% | SR leukemia 34.9% | OVCAR-8 ovarian 52.9% | OVCAR-5 ovarian 113% | OVCAR-4 ovarian 93% | IGROV1 ovarian 46.3% | OVCAR-3 ovarian 21.3% | HS 578T breast 88.2% | NCI/ADR-RES ovarian 21.5%

CCOC(=O)c1cn2c3c(cc(F)cc3c1=O)C(CC)c1ccccc1C2 (stereo not given)
active: UO-31 renal -57.3%
inactive: SK-MEL-2 melanoma 96.8% | SN12C renal 96.3% | TK-10 renal 111% | ACHN renal 105% | CAKI-1 renal 102% | A498 renal 89.5% | CCRF-CEM leukemia 74.9% | MOLT-4 leukemia 65.6% | SR leukemia 66.2% | RPMI-8226 leukemia 64.2% | OVCAR-8 ovarian 95.9% | OVCAR-5 ovarian 104% | SK-OV-3 ovarian 104% | IGROV1 ovarian 93.1% | OVCAR-3 ovarian 92.9% | NCI/ADR-RES ovarian 91.2%

O=C(Nc1ccc(F)cc1)c1ccc(C(=O)Nc2ccc(F)cc2)cc1
inactive: SK-MEL-2 melanoma 105% | SN12C renal 102% | UO-31 renal 87.8% | TK-10 renal 108% | ACHN renal 99.8% | CAKI-1 renal 94.2% | A498 renal 90.4% | CCRF-CEM leukemia 102% | MOLT-4 leukemia 94.4% | SR leukemia 94.5% | RPMI-8226 leukemia 113% | OVCAR-8 ovarian 99.6% | OVCAR-5 ovarian 101% | OVCAR-4 ovarian 93.4% | SK-OV-3 ovarian 103% | IGROV1 ovarian 109% | OVCAR-3 ovarian 109% | HS 578T breast 106% | NCI/ADR-RES ovarian 116%

CC1(C)N=C(N)N=C(N)N1c1cccc(OCCOc2cccc([N+](=O)[O-])c2)c1
inactive: SK-MEL-2 melanoma 39.4% | SN12C renal 28.8% | UO-31 renal 78.4% | TK-10 renal 71.8% | ACHN renal 89.9% | CAKI-1 renal 90.1% | A498 renal 91% | CCRF-CEM leukemia 29.7% | MOLT-4 leukemia 26% | SR leukemia 15.9% | RPMI-8226 leukemia 52.4% | OVCAR-8 ovarian 105% | OVCAR-5 ovarian 32% | OVCAR-4 ovarian 81.3% | SK-OV-3 ovarian 70% | IGROV1 ovarian 29.7% | OVCAR-3 ovarian 45.3% | HS 578T breast 82% | NCI/ADR-RES ovarian 107%

Nc1cccc2c(=S)c3ccccc3[nH]c12
inactive: SK-MEL-2 melanoma 87.5% | SN12C renal 90.6% | UO-31 renal 56.4% | TK-10 renal 192% | ACHN renal 92.7% | CAKI-1 renal 77.1% | A498 renal 64.5% | CCRF-CEM leukemia 100% | MOLT-4 leukemia 104% | SR leukemia 111% | OVCAR-8 ovarian 93.7% | OVCAR-5 ovarian 92.9% | OVCAR-4 ovarian 83% | IGROV1 ovarian 86.9% | OVCAR-3 ovarian 91% | HS 578T breast 94.3% | NCI/ADR-RES ovarian 101%

COc1ccc(C2CC(c3cc(OC)c(OC)c(OC)c3)=NN2c2ccc(S(N)(=O)=O)cc2)cc1 (stereo not given)
inactive: SK-MEL-2 melanoma 83.2% | SN12C renal 73.7% | UO-31 renal 29.8% | TK-10 renal 66.4% | ACHN renal 76.5% | CAKI-1 renal 67.3% | A498 renal 44.5% | CCRF-CEM leukemia 41.3% | SR leukemia 33.2% | OVCAR-8 ovarian 61.9% | OVCAR-5 ovarian 92.3% | OVCAR-4 ovarian 69.9% | SK-OV-3 ovarian 88.3% | IGROV1 ovarian 73.9% | OVCAR-3 ovarian 77.5% | HS 578T breast 66.7% | NCI/ADR-RES ovarian 55.4%
active: RPMI-8226 leukemia 4.35%

COc1ccc(S(=O)(=O)ON=C2C=C(C)C(=O)C(C)=C2)cc1
inactive: SK-MEL-2 melanoma 82.5% | SN12C renal 113% | UO-31 renal 80.4% | TK-10 renal 109% | ACHN renal 46% | CAKI-1 renal 61.6% | A498 renal 98.4% | CCRF-CEM leukemia 26.9% | MOLT-4 leukemia 42% | SR leukemia 31.8% | OVCAR-8 ovarian 93.1% | OVCAR-5 ovarian 103% | OVCAR-4 ovarian 55.4% | SK-OV-3 ovarian 66.9% | IGROV1 ovarian 95% | OVCAR-3 ovarian 68.5% | HS 578T breast 101% | NCI/ADR-RES ovarian 98.5%

C[C@H]1C(=O)C23CCC1C[C@@]21O[C@@H]2C(C)(C)C=CC(=O)C23COC1=O
inactive: SK-MEL-2 melanoma 104% | SN12C renal 103% | UO-31 renal 81.5% | TK-10 renal 98.9% | ACHN renal 104% | CAKI-1 renal 101% | A498 renal 92% | CCRF-CEM leukemia 71.7% | MOLT-4 leukemia 102% | SR leukemia 102% | OVCAR-8 ovarian 101% | OVCAR-5 ovarian 109% | OVCAR-4 ovarian 108% | SK-OV-3 ovarian 102% | IGROV1 ovarian 110% | OVCAR-3 ovarian 126% | HS 578T breast 109%

Cc1ccc(-c2c3c(N)c4c(nc3nc3c2c(C)nn3-c2ccccc2)CCCC4)cc1
inactive: SK-MEL-2 melanoma 96% | SN12C renal 99.8% | UO-31 renal 88% | TK-10 renal 102% | ACHN renal 97.7% | A498 renal 92.2% | CCRF-CEM leukemia 82.7% | MOLT-4 leukemia 92.6% | RPMI-8226 leukemia 94.1% | OVCAR-8 ovarian 98.1% | OVCAR-5 ovarian 101% | OVCAR-4 ovarian 96% | SK-OV-3 ovarian 99.9% | IGROV1 ovarian 98.6% | OVCAR-3 ovarian 116% | HS 578T breast 105% | NCI/ADR-RES ovarian 106%
active: SR leukemia -4.06%

NS(=O)(=O)c1ccc(C(=O)N/N=C(\CS(=O)(=O)c2ccccc2)c2cc3cc(Br)ccc3o2)cc1
inactive: SK-MEL-2 melanoma 100% | SN12C renal 89% | UO-31 renal 101% | TK-10 renal 107% | ACHN renal 99.3% | CAKI-1 renal 89.9% | CCRF-CEM leukemia 118% | MOLT-4 leukemia 137% | SR leukemia 127% | RPMI-8226 leukemia 98.3% | OVCAR-8 ovarian 75.2% | OVCAR-5 ovarian 99.8% | IGROV1 ovarian 92.5% | OVCAR-3 ovarian 94.5% | HS 578T breast 80.7% | NCI/ADR-RES ovarian 98%

FC(F)(F)c1cc(CNc2ncc(Br)c(Cl)n2)cc(C(F)(F)F)c1
inactive: SK-MEL-2 melanoma 94% | SN12C renal 99.7% | UO-31 renal 83.3% | TK-10 renal 97.9% | ACHN renal 104% | A498 renal 96.7% | CCRF-CEM leukemia 83.2% | MOLT-4 leukemia 86% | SR leukemia 85.8% | RPMI-8226 leukemia 88.5% | OVCAR-8 ovarian 101% | OVCAR-5 ovarian 102% | OVCAR-4 ovarian 102% | SK-OV-3 ovarian 92.5% | IGROV1 ovarian 91.7% | OVCAR-3 ovarian 120% | HS 578T breast 99.4% | NCI/ADR-RES ovarian 93.2%

Cc1ccc(NS(=O)(=O)c2ccc(-c3cnc(C4CC4)o3)cc2)cc1
active: OVCAR-3 ovarian -2% | HS 578T breast -2.93% | NCI/ADR-RES ovarian 8.09%
inactive: SK-MEL-2 melanoma 23.9% | SN12C renal 42.2% | UO-31 renal 55.3% | TK-10 renal 64.9% | ACHN renal 46.6% | CAKI-1 renal 38.8% | CCRF-CEM leukemia 35.5% | MOLT-4 leukemia 32% | SR leukemia 33.8% | RPMI-8226 leukemia 37.6% | OVCAR-8 ovarian 49.3% | OVCAR-5 ovarian 48.8% | OVCAR-4 ovarian 59% | IGROV1 ovarian 39.8%

Oc1ccc(Cl)cc1CNc1nc2ccccc2[nH]1
inactive: SK-MEL-2 melanoma 87.1% | SN12C renal 61.1% | UO-31 renal 56% | TK-10 renal 88.2% | ACHN renal 57% | CAKI-1 renal 64% | OVCAR-8 ovarian 42.8% | OVCAR-5 ovarian 98.9% | SK-OV-3 ovarian 87.1% | HS 578T breast 89% | NCI/ADR-RES ovarian 38.6%
active: CCRF-CEM leukemia -21.4% | MOLT-4 leukemia -25.1% | SR leukemia -31.7% | RPMI-8226 leukemia -21.2% | OVCAR-3 ovarian -73.8%

COc1cc(C2C3=C(COC3=O)N(CCO)c3cc4c(cc32)OCO4)cc(OC)c1O (stereo not given)
inactive: SK-MEL-2 melanoma 25% | SN12C renal 52.7% | UO-31 renal 57.9% | TK-10 renal 61.8% | ACHN renal 37.9% | CAKI-1 renal 60.4% | CCRF-CEM leukemia 28.6% | MOLT-4 leukemia 47.6% | SR leukemia 21.5% | RPMI-8226 leukemia 21.8% | OVCAR-8 ovarian 42.8% | OVCAR-5 ovarian 72% | OVCAR-4 ovarian 48.3% | SK-OV-3 ovarian 31.8% | IGROV1 ovarian 36% | NCI/ADR-RES ovarian 73.3%
active: OVCAR-3 ovarian -25.9% | HS 578T breast 3.31%

Cc1cc(Cl)c2c(Cl)ccc(Cl)c2n1
inactive: SK-MEL-2 melanoma 81.4% | SN12C renal 113% | UO-31 renal 89.8% | TK-10 renal 112% | ACHN renal 105% | CAKI-1 renal 95% | CCRF-CEM leukemia 98.7% | MOLT-4 leukemia 95.6% | SR leukemia 91.9% | OVCAR-8 ovarian 103% | OVCAR-5 ovarian 101% | OVCAR-4 ovarian 128% | SK-OV-3 ovarian 97.7% | IGROV1 ovarian 111% | OVCAR-3 ovarian 105% | HS 578T breast 119% | NCI/ADR-RES ovarian 114%

COc1ccc(/C=N\N2CCOCC2)cc1OC1CCCC1
inactive: SK-MEL-2 melanoma 106% | SN12C renal 101% | UO-31 renal 82% | TK-10 renal 101% | ACHN renal 104% | CAKI-1 renal 94.1% | CCRF-CEM leukemia 106% | MOLT-4 leukemia 122% | SR leukemia 101% | RPMI-8226 leukemia 103% | OVCAR-8 ovarian 104% | OVCAR-5 ovarian 103% | OVCAR-4 ovarian 97.6% | IGROV1 ovarian 107% | OVCAR-3 ovarian 114% | HS 578T breast 90.7% | NCI/ADR-RES ovarian 106%

Cn1c2c(cc(S(=O)(=O)c3ccccc3)c1=O)CCc1c-2cnn1-c1ccccc1Cl
inactive: SK-MEL-2 melanoma 105% | SN12C renal 97.8% | TK-10 renal 122% | A498 renal 86.5% | CCRF-CEM leukemia 96.4% | MOLT-4 leukemia 90.7% | SR leukemia 80.2% | RPMI-8226 leukemia 91.7% | OVCAR-8 ovarian 88.6% | OVCAR-5 ovarian 96.5% | OVCAR-4 ovarian 101% | SK-OV-3 ovarian 88.7% | IGROV1 ovarian 107% | OVCAR-3 ovarian 110% | HS 578T breast 117% | NCI/ADR-RES ovarian 113%
active: UO-31 renal -16% | ACHN renal -31%

Cc1nc2cc(Nc3nc(N4CCCCC4)nc(N4CCOCC4)n3)ccc2n1Cc1ccccc1
inactive: SK-MEL-2 melanoma 19% | SN12C renal 52.2% | CAKI-1 renal 63.3% | CCRF-CEM leukemia 62.2% | MOLT-4 leukemia 36.4% | SR leukemia 25.2% | RPMI-8226 leukemia 17.7% | OVCAR-8 ovarian 27.6% | OVCAR-5 ovarian 55.8% | SK-OV-3 ovarian 39.8% | IGROV1 ovarian 47% | HS 578T breast 34.6% | NCI/ADR-RES ovarian 27%
active: UO-31 renal 1.61% | TK-10 renal -32.9% | ACHN renal -41.4% | OVCAR-4 ovarian -63.9% | OVCAR-3 ovarian -3.53%

— PubChem BioAssay (NCI)
